MOR-DOR inv ag: inverse agonists of MOR-DOR heterodimerization, primary screen, cell-based, luminescence; Mu-type opioid receptor (Homo sapiens) + Delta-type opioid receptor (Homo sapiens), …; cell-based MOR-DOR heterodimer luminescence, inverse agonism; inhibition, % at 9.3 µM; hit rate 0.21% among 340,000; AID 504357, 2011; in the data active = inhibition above about 22%, passing the limit was not always enough
Target sequence (P35372 whole entry, looked up): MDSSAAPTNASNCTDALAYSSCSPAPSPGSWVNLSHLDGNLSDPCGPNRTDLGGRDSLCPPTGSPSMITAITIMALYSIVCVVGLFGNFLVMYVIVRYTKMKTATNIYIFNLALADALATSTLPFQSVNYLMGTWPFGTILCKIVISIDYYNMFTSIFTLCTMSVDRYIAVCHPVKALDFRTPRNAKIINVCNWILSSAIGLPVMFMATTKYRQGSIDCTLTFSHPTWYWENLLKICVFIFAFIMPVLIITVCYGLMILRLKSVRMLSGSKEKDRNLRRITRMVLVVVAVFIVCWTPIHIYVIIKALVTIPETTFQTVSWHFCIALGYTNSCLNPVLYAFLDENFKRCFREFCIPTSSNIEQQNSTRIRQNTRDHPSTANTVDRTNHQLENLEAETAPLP
Target sequence (P41143 whole entry, looked up): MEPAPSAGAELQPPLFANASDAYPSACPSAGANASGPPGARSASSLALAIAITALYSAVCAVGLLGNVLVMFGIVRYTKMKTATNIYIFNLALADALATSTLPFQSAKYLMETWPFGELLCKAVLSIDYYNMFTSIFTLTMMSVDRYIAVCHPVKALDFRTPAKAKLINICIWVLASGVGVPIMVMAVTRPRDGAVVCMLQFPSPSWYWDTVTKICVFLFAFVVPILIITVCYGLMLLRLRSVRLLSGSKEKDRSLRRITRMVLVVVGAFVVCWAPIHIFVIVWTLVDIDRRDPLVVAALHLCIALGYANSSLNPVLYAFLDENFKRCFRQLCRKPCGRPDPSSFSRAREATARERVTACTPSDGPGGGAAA
HTR5A ag ctr: HTR5A agonists in luminescence cell assay, primary screen, counter-screen for OPRM1-OPRD1 heterodimer agonist project, full-deck HTS; 5-hydroxytryptamine receptor 5A (Homo sapiens), P47898; cell-based; activation, % at 9.3 µM; hit rate 0.61% among 340,000; AID 504692, 2011; in the data active = activation mostly above about 9.5%, no sharp cut-off; inactive = mostly below about 7.6%
HTR5A inv ag: HTR5A inverse agonists in luminescence cell assay, primary screen, counter-screen for OPRM1-OPRD1 heterodimer inverse agonist project, full-deck HTS; HTR5A cell line, inverse agonism; hit rate 0.083% among 340,000; inhibition, % at 9.3 µM; in the data active = inhibition mostly above about 23%, no sharp cut-off; inactive = mostly below about 18%
OPRM1-OPRD1 ag: agonists of OPRM1-OPRD1 heterodimerization, primary screen, cell-based, luminescence | Mu-type opioid receptor (Homo sapiens) + Delta-type opioid receptor (Homo sapiens), … | cells | activation, % at 9.3 µM | hit rate 0.3% among 340,000 | AID 504326, 2011; in the data active = activation above about 18%
A number is an active result; n = inactive. Shown are actives, neighbours in structure and some others; about 1.1% of the full set was active somewhere.

SMILES	MOR-DOR inv ag	HTR5A ag ctr	HTR5A inv ag	OPRM1-OPRD1 ag
CCN(CC)CCN(C(=O)/C=C/c1cccs1)c1nc2ccc(C)cc2s1	n	13.4	n	n
Cc1ccc(C)n1-c1sc2c(c1C#N)CCC(C)C2 (configuration not stated)	n	13	n	n
O=C(C=CC(=O)OC1CCCCC1)OC1CCCCC1	n	n	n	n
Cc1cccc(C)c1OCc1cc(C(=O)NCC2CCCCC2)no1	n	n	n	n
Cc1ccc2cc(NC(=O)c3ccccc3)ccc2n1	n	9.4	n	n
COC(=O)/C(C#N)=C/c1c(Oc2cccc(C)c2C)nc2ccccn2c1=O	n	n	n	n
O=C(NNC(=O)C12CC3CC(CC(O)(C3)C1)C2)c1csc(N2CCOCC2)n1	n	n	n	n
COc1ccc(NC(=O)c2cc(-c3cc(C)cc(C)c3O)n[nH]2)cc1Cl	n	11	n	n
COc1cc(NS(=O)(=O)c2ccc(C)cc2)c2ncccc2c1	47.3	n	n	n
Cc1sc(-c2ccncc2)nc1OC(=O)c1ccc(F)cc1F	n	9.8	n	n
Cc1ccccc1C(=O)Nc1ccnn1C1CCN(C2CCSCC2)CC1	n	n	n	n
O=C(NCC(=O)N1CCCCC1)c1ccc2ccccc2c1	n	n	n	n
COc1cc(C2N(C)C(=O)c3ccccc3N2C)ccc1O (configuration not stated)	n	9.5	n	n
COc1ccc(N2CCN(C(=O)COC(=O)[C@@H](NC(=O)OCc3ccccc3)C(C)C)CC2)cc1	n	n	n	n
CCCC(C(=O)c1ccccc1)n1cncn1 (configuration not stated)	n	11.2	n	n
CCn1nc(NC(=O)c2cccnc2)c2cc3cccc(C)c3nc21	n	18	n	n
CCOc1cc(C)c(S(=O)(=O)Nc2ccc(Cl)cn2)cc1C	n	14	n	n
Cc1ccc(-n2cc(CNCCCn3ccnc3C)c(-c3ccc(F)cc3)n2)cc1	n	n	n	n
CC(C)CN1C(=O)c2ccc(C(=O)NCc3ccccn3)cc2C1=O	n	9.6	n	n
COc1cc(C(=O)O)cc(Br)c1OC1CCCC1	n	11	n	n
CC(OC(=O)/C=C/c1cccc(Cl)c1)C(=O)NC1CCCCC1C (configuration not stated)	n	n	n	n
COc1ccc(Cn2c(=S)[nH]c3cc(C(=O)NCc4cccnc4)ccc3c2=O)cc1	n	13	n	n
Cc1ccc(N=c2c([N+](=O)[O-])nn(-c3ccccc3)n2O)c(C)c1	n	11	n	n
O=C(CSC1CN(C(c2ccccc2)c2ccccc2)C1)N/N=C/c1ccc(Cl)cc1Cl	n	12	n	n
O=C(CNC1CCCCCC1)c1cccs1	33	n	n	n
SMILES	MOR-DOR inv ag	HTR5A ag ctr	HTR5A inv ag	OPRM1-OPRD1 ag
CN(Cc1ccccc1)C(=O)CCCn1c(=O)[nH]c2cc(Cl)ccc2c1=O	n	13.4	n	n
COC(=O)[C@]1(C)N[C@H](CN(C)C(=O)c2ccc(C)cc2)[C@@H]2C(=O)N(C)C(=O)[C@@H]21	n	n	n	n
Cc1cccc(NC(=S)N(Cc2ccc(Br)cc2)Cc2ccc(C(=O)O)cc2)c1	n	n	n	n
O=C(NC(c1ccc(Cl)cc1)c1c(O)ccc2ccccc12)c1ccccc1 (configuration not stated)	n	n	n	n
COc1ccc(-n2c(Cn3c(=O)sc4ccccc43)nnc2SC)cc1	n	12	n	n
CCC(=O)N1CCc2cc(S(=O)(=O)N3CCCCCC3)ccc21	n	13	n	n
O=C(COc1ccc(Cl)cc1Cl)NNC(=S)Nc1ccc(F)cc1	n	n	n	n
O=S(=O)(c1ccc2nc(-c3ccccc3)[nH]c2c1)N1CCN(c2ccc(Cl)cc2)CC1	n	10	n	n
CC(=O)Nc1cccc(/C(C)=N/NC(=O)c2cccc(S(=O)(=O)N3CCOCC3)c2)c1	n	n	n	n
CC1=C(C)/C(=N\OS(=O)(=O)c2ccccc2)C=CC1=O	n	n	n	62
CN(C)S(=O)(=O)c1cccc(NC(=O)CSc2nc3c(cc2C#N)C(=O)CC(C)(C)C3)c1	n	13	n	n
CC1(C)CC(=O)c2cc3c(N)c(C(=O)NCc4ccccc4)sc3nc2C1	n	10.9	n	n
COc1ccc(Cc2nc(-c3ccc(-n4cccc4)cc3)no2)cc1OC	n	11	n	n
O=C(NCCNC(=O)c1ccco1)c1ccc(Cl)c(Cl)c1	n	n	n	n
Cn1cc(CN2CCC(n3nccc3NC(=O)CCCc3ccccc3)CC2)cn1	n	n	n	n
O=C(NC(c1ccccc1)c1c(O)ccc2ccccc12)c1ccccc1Cl (configuration not stated)	n	11.3	n	n
Cc1ccc(OCCC(=O)OCC(=O)Nc2ccc(C)cc2Cl)cc1	n	n	n	n
CC1CCCC=CC2CC(OC(=O)CN(C)C)CC2C(O)C=CC(=O)O1 (configuration not stated)	n	n	n	n
COC(=O)c1cc(C)nc2c1C(=O)C(=O)C=C2N1CCOCC1	n	n	n	26
CCC1Nc2ncnc(N3CCCCC3)c2N(Cc2ccc(Br)cc2)C1=O (configuration not stated)	n	n	n	n
Cc1ccc(N/C=C(\C#N)S(=O)(=O)c2ccccc2)cc1	n	n	n	n
Cc1ccc(S(=O)(=O)N/N=C/c2ccccc2F)cc1[N+](=O)[O-]	n	12	n	n
O=S(=O)(NCCCCNS(=O)(=O)c1c(F)cccc1F)c1ccc2c(c1)OCCO2	n	n	n	n
N=C1C(c2ccccc2)=C(O)CN1c1cccc(S(=O)(=O)N2CCOCC2)c1	n	n	n	n
Oc1cccc(C(O)CNCc2ccc(OCc3ccc(Cl)cc3Cl)cc2)c1 (configuration not stated)	n	12	n	n
SMILES	MOR-DOR inv ag	HTR5A ag ctr	HTR5A inv ag	OPRM1-OPRD1 ag
COc1ccc(C(C(=O)NC2CCCCC2)N(C(=O)CCl)c2cccc(Cl)c2)cc1 (configuration not stated)	n	86	n	94
CCn1cc(Cl)c(C(=O)N2N=C(c3ccc4ccccc4c3)CC2c2ccccc2O)n1 (configuration not stated)	n	12	n	n
CCOc1ccc(-n2c(SCC(=O)O)nc3sc4c(c3c2=O)CCCC4)cc1	n	n	n	n
CN(CCNC(=O)C1CCN(c2ncnc3c2nc2n3CCCCC2)CC1)Cc1ccccc1	n	11	n	n
CCCn1c(N)c(C(=O)COC(=O)CNC(=O)c2ccc(C)c(C)c2)c(=O)n(C)c1=O	n	n	n	n
O=C(Nc1ccc(Cl)cc1)/C(=C/c1cccc(O)c1)c1nc2ccccc2s1	n	11	n	n
COc1ccccc1NC(=O)C(C)Sc1nnc2ccccn12 (configuration not stated)	n	n	n	n
CC(=O)Nc1ccc(S(=O)(=O)Nc2nc3ccccc3nc2Nc2ccccc2)cc1	n	n	n	n
S=C(NCCc1ccccc1)N/N=C/c1cccc(Cl)c1Cl	n	n	n	n
CN(C(=O)c1cccc(NC(=O)Cc2cccc(NC(=O)C3CCCN(C(=O)CCc4ccccc4)C3)c2)c1)C1CCC1 (configuration not stated)	n	n	n	n
Cc1cc(NC(=O)CSc2nnc(-c3c[nH]c4ccccc34)n2-c2ccc(Cl)cc2)no1	n	13.5	n	20.7

Screens as filed in PubChem.
